By Inhibition is commonly meant the change of the read-out against control, counted positive when it falls. Read a high Inhibition as strong suppression.

Experimental findings from ChEMBL document CHEMBL1157539, “Thousands of chemical starting points for antimalarial lead identification” (Nature, 2010) are described below.

Common to all, as to format: functional
Assay [1] relates to Plasmodium falciparum. Kind of assay: GSK_TCMDC: Inhibition of Plasmodium falciparum 3D7 in whole red blood cells, using parasite LDH activity as an index of growth. Test compounds present at 2uM.
In assay [2] the test system is Plasmodium falciparum. Description: GSK_TCMDC: Inhibition of Plasmodium falciparum Dd2 in whole red blood cells, using parasite LDH activity as an index of growth. Test compounds present at 2uM.
Assay [3] concerns HepG2. Description: GSK_TCMDC: Percent inhibition of human HepG2 cell line. Test compounds present at 10uM.

Each structure is given as a SMILES string.

As for `CCNc1cc(C)nc(Nc2ccc(NC(=O)c3ccccc3)cc2)n1`, the Inhibition in assay [1] is 100%; in assay [2] it was 63%; in assay [3], 41%.
Take `COc1cc(C(C)C)ccc1N1CCN(CCCCNC(=O)c2ccc(NC(=O)c3ccc(Cl)cc3)cc2)CC1`: the Inhibition stood at 98% in assay [1], 81% in assay [2] and 25% in assay [3].
For the compound `COc1ccc2nccc([C@@H](O)CN3CCC(NC(=O)/C=C/c4cc([N+](=O)[O-])ccc4OC)CC3)c2c1`, the Inhibition is recorded as 99% in assay [1], 76% in assay [2] and 12% in assay [3].
In the case of `CCCCCC(C)c1cc(O)c2c(c1)OC(C)(C)C=C2C1=CCN(Cc2ccccc2)CC1` (stereo not given), the Inhibition in assay [1] is 96%; in assay [2], 96%; in assay [3], 13%.
Regarding `COc1cc(C(C)C)ccc1C1CCN(CCCCNC(=O)c2ccc(NC(=O)c3ccc(Cl)cc3)cc2)CC1.O=C(O)/C=C/C(=O)O`, the Inhibition is 98% in assay [1], 99% in assay [2] and 100% in assay [3].
In the case of `Fc1cccc(COc2ccc(Nc3ncnc4sc(C#C[C@H]5CC[C@H](CNCC(F)(F)F)N5)cc34)cc2Cl)c1`, the Inhibition was found to be 100% in assay [1], 51% in assay [2] and 10% in assay [3].
For the compound `COC(=O)Cn1c(C2CCN(CC3CCN(C(=O)/C=C/c4ccc(Cl)c(Cl)c4)CC3)CC2)nc2ccccc21`, the results for the Inhibition in assay [1], in assay [2] and in assay [3] were 86%, 2% and 19%, respectively.
With `Cc1nc(NC2=NCN(CCCN3CCOCC3)CN2)nc2c(C)cccc12`, the Inhibition in assay [1] was determined as 89%; in assay [2] it was 62%; in assay [3], 17%.
Turning to `Cn1nccc1C(=O)NCCNCc1ccc(-c2cccc(-c3nc4cc(C(F)(F)F)ccc4[nH]3)c2)cc1.O=C(O)C(F)(F)F`, the results for the Inhibition in assay [1], in assay [2] and in assay [3] were 100%, 99% and 51%, respectively.
`Clc1ccc(Cl)c2[nH]c(CNCCCNc3nc4ccccc4[nH]3)cc12`: the figures for the Inhibition in assay [1], in assay [2] and in assay [3] were 100%, 39% and 88%, respectively.
Regarding `Cc1nc2nc(N)nc(N)c2c(C)c1Cc1ccc(C#N)cc1.Cl`, the Inhibition in assay [1] worked out at 96%; in assay [2] it was 4%; in assay [3] it was 69%.
For `C[C@H]1CN(Cc2cccc(-c3cc(CNC(=O)c4cccc(C(=O)c5ccc(Cl)c(Cl)c5)c4)ccc3F)c2)CCN1`, the Inhibition in assay [1] was determined as 85%; in assay [2] it was 42%; in assay [3], 40%.
Taken in the same sequence, the figures for `CN(Cc1ccncc1)C(Cc1ccccc1)C1CCN(Cc2ccc(O)c(Cl)c2)CC1` (stereo not given) were 96%, 97% and 22%.
Consider `O=C(Nc1cccc(Cl)c1Cl)N[C@H]1CCN(CCCCCNC(=O)C2CC2c2ccc(Cl)c(Cl)c2)C1` (stereo not given in full), for which the Inhibition in assay [1] is listed as 87%; in assay [2] it was 0%; in assay [3], 40%.
On to `CCOc1ccc2c(=NN=Cc3cc(OC)c(OC)c(OC)c3)cc(C)[nH]c2c1`, for which the results for the Inhibition in assay [1], in assay [2] and in assay [3] were 100%, 99% and 18%, respectively.
Taken in the same sequence, the figures for `CCN(CC)CC(O)c1cc(-c2ccc(C)cc2)nc2c(C)cc(C)cc12.Cl` (stereo not given) were 100%, 99% and 3%.
Regarding `COc1ccc(CCN2CC[C@H](Nc3nc(-c4ccc(F)c(F)c4)nc4ccccc34)C2)cc1S(N)(=O)=O.Cl`, the results for the Inhibition in assay [1], in assay [2] and in assay [3] were 99%, 64% and 18%, respectively.
In the case of `CS(=O)(=O)CCN(CCS(C)(=O)=O)Cc1ccc(-c2ccc3ncnc(Nc4ccc(OCc5cccc(F)c5)c(Cl)c4)c3c2)o1.Cc1ccc(S(=O)(=O)O)cc1`, the Inhibition turned out to be 90% in assay [1], 27% in assay [2] and 0% in assay [3].
Regarding `NC(=O)c1ccccc1OCC(=O)Nc1cccc(-c2ccc(-c3nc4cc(C(F)(F)F)ccc4[nH]3)cc2)c1`, the Inhibition in assay [1] turned out to be 92%; in assay [2], 17%; in assay [3] it was 58%.
Regarding `COc1ccc2c(NN=Cc3ccc(N(C)C)cc3)ccnc2c1`, the Inhibition in assay [1] came to 100%; in assay [2] it was 100%; in assay [3], 12%.
On to `Cc1cc(CNC(=O)c2ccc(-c3ccc(-c4nc5cc(C(F)(F)F)ccc5[nH]4)s3)cc2)on1`, for which the Inhibition in assay [1] came to 93%; in assay [2], 56%; in assay [3], 15%.
For `Cc1cccc2nc(-c3cccc(-c4ccc(NC(=O)Cc5ccccn5)cc4)c3)[nH]c12`, the Inhibition turned out to be 94% in assay [1], 57% in assay [2] and 25% in assay [3].
Turning to `CCOc1cc(C)ccc1NC1CCN(CCCCNC(=O)c2ccc(NC(=O)c3ccc(Cl)cc3)cc2)CC1`, the Inhibition in assay [1] stood at 100%; in assay [2], 70%; in assay [3], 17%.
Taken in the same sequence, the figures for `CNC(=O)c1cnc(Nc2ccc(OCC(O)CN(C)C)cc2)nc1Nc1cccc(OC)c1.O=C(O)C(F)(F)F` (stereo not given) were 100%, 97% and 31%.
`CCc1cn2c3c(cc(C(=O)N[C@@H](Cc4cccc(F)c4)[C@H](O)CNC4CCCCC4)cc13)N(C)S(=O)(=O)CC2.O=CO`: the Inhibition is reported as 99% in assay [1], 99% in assay [2] and 5% in assay [3].
Take `O=C(NC(NC(=S)Nc1ccc([N+](=O)[O-])cc1)C(Cl)(Cl)Cl)c1cccc(Cl)c1` (stereo not given): the Inhibition in assay [1] stood at 97%; in assay [2] it was 100%; in assay [3], 24%.
With `O=C(O)C(F)(F)F.O=C(c1ccccc1)N(Cc1ccccc1-c1ccc(CNCCc2ccccc2)cc1)C1CCN(Cc2ccccc2)CC1`, the Inhibition in assay [1] amounted to 95%; in assay [2], 69%; in assay [3], 95%.
Take `COc1ccc(CCN(C)CCCN2CCC(NC(=O)c3cccc4c(=O)c5ccccc5sc34)CC2)cc1OC.O=C(O)C(=O)O`: the Inhibition in assay [1] is 97%; in assay [2], 79%; in assay [3], 67%.
In the same order, the values of `Cc1cnc(C(=O)Nc2cccc(-c3ccc(-c4nc5cc(C(F)(F)F)ccc5[nH]4)s3)c2)cn1` are 86%, 14% and 35%.
Take `COc1cc2c(cc1S(=O)(=O)c1ccc(NC(=O)Nc3ccc(F)cc3)cc1)CCN(C)CC2.Cl`: the Inhibition was determined as 99% in assay [1], 55% in assay [2] and 0% in assay [3].
